Experiment [1] deals with LEGO organoid PTCC (PTEN-/-; TP53-/-; CDKN2A-/-; CDKN2B-/-). As to the kind of experiment: bioluminescence (viable cell) signal fold change after vs before treatment, normalised to DMSO (ratio); higher = more tumour cell growth / less inhibition. Conditions: 10 µM; treatment time 6 days. The procedure: (§1)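 Luc2-labelled iPSC-derived glioblastoma-like organoids (LEGOs, genotypes PT = PTEN-/-;TP53-/-, PTCC = plus CDKN2A/B-/-, PTN = plus NF1-/-) were treated with 10 uM drug for 6 days (applied every other day) at 37 C. Bioluminescence imaging was done before treatment and 2 days after the last dose. BLI signals were normalised to the DMSO control on the same day and then to the pre-treatment signal (N=3).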

The test system of experiment [2] is LEGO organoid PTN (PTEN-/-; TP53-/-; NF1-/-). The experiment is described as above. The settings on record: 10 µM; treatment time 6 days. The procedure:
as §1

The text below walks through data of the supplement of paper PMC10811239.

`CNCC[C@@H](Oc1ccccc1C)c1ccccc1.Cl` [Atomoxetine hydrochloride]: the results for the bioluminescence in experiment [1] and in experiment [2] were 1.04 and 1.97, respectively.

On to `CNS(=O)(=O)Cc1ccc2[nH]cc(CCN(C)C)c2c1.O=C(O)CCC(=O)O` [Sumatriptan succinate], for which the bioluminescence in experiment [1] was found to be 0.433; in experiment [2], 1.05.

`O=C(CCCN1CC=C(n2c(=O)[nH]c3ccccc32)CC1)c1ccc(F)cc1` [Droperidol]: the bioluminescence stood at 0.69 in experiment [1] and 0.372 in experiment [2].

As for `Cl.NC12CC3CC(CC(C3)C1)C2` [Amantadine hydrochloride], the bioluminescence in experiment [1] came out at 1.07; in experiment [2] it was 3.32.

On to `CC(=O)c1c(C)c2cnc(Nc3ccc(N4CCNCC4)cn3)nc2n(C2CCCC2)c1=O.O=S(=O)(O)CCO` [Palbociclib Isethionate], for which the bioluminescence in experiment [1] worked out at 2.84; in experiment [2] it was 1.14.
